# Screens (PubChem BioAssay)
# Mtb MbtI inh: MbtI salicylate synthase inhibitors, primary screen, biochemical, fluorescence intensity; 0.89% of 100,000 active; AID 493033, 2011; inhibition, % (no concentration beside the values); purified MbtI enzyme, fluorescence intensity read-out; P9WFX0; in the data active = inhibition mostly above about 56%, no sharp cut-off; inactive = mostly below about 77%
# Mtb MenB inh: M. tuberculosis MenB inhibitors, primary screen, biochemical, absorbance; 1,4-dihydroxy-2-naphthoyl-CoA synthase (Mycobacterium tuberculosis (strain ATCC 25618 / …; MenB enzyme assay, absorbance read-out; inhibition, % (test concentration not listed); 0.43% of 100,000 active; in the data active = inhibition above about 21%, passing the limit was not always enough
# Target sequence (P9WNP5 whole entry, looked up): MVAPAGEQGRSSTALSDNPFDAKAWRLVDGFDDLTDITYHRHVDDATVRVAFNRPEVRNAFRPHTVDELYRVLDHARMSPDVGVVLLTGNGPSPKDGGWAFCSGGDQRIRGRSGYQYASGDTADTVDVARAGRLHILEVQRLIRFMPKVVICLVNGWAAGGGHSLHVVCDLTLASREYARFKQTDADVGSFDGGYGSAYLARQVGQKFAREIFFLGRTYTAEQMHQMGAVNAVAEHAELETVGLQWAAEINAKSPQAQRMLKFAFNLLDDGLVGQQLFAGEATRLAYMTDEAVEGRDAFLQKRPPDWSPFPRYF
# PV pol inh: poliovirus RdRp elongation inhibitors, primary screen, biochemical, fluorescence polarization, total intensity; poliovirus polymerase elongation; active compounds read low; AID 588519, 2011; % elongation, % (compound at 16.7 µg/mL); Genome polyprotein (Poliovirus type 1 (strain Mahoney)), P03300; 0.66% of 150,000 active; in the data active = % elongation below about 90%
# AID504770: growth inhibition of E. coli YBA685, primary screen, V. cholerae RctB inhibitors | 0.27% of 130,000 active | E. coli YBA685 rctB-dependent plasmid, OD600 growth, 3 h; active compounds read low | z-score (test concentration not listed); in the data active = z-score below about -2, passing the limit was not always enough
# Active calls of the source: *; i = inactive; x = no result shown. The list is not random: actives were taken first. Their share in the collection is about 1.5%.
SMILES,Mtb MbtI inh,Mtb MenB inh,PV pol inh,AID504770
CCCOc1ccc(-c2nc(NCCN)c3ccccc3n2)cc1,x,x,x,-3*
Cc1c(C(=O)NNc2ncnc3sc4c(c23)CCCC4)oc2ccccc12,-5,-21,104,-4.2*
O=C(CSc1ccccc1Cl)c1ccco1,16,x,102,0.15
Cc1nc2ccccc2c2c1C(=O)CC(c1ccc(F)cc1)=N2,-8,-25,101,-0.5
Cc1c(Br)sc2sc(-c3ccnc(SCC(=O)NC(C)C)n3)c(C)c12,-3,-4,101,0
Cn1ncc(C(C#N)c2nc3ccccc3s2)c(Cl)c1=O (stereo not given),57*,-266,140,-0.75
O=C1C=CC(=O)C(Sc2nnnn2-c2ccccc2)=C1,102*,-3,99,-0.7
O=C(CC12CC3CC(CC(C3)C1)C2)NCC(=O)N1CCN(Cc2ccccc2)CC1,-10,-24,104,0.15
COCc1[nH]nc(N)c1-c1ccccc1,-26,-2,100,-0.05
O=C(O)c1ccc(N=Nc2c(O)[nH]c(=O)[nH]c2=O)cc1,7,-319,103,2.4
N#CCSc1nc2ccc(Cl)cc2[nH]1,53*,3,102,-1.1
Cc1cc(Oc2ccnc3cc(Cl)ccc23)ccc1Cl,-7,-25,104,-0.75
S=c1cc(-c2ccccc2)[nH]c(=S)[nH]1,86*,-162,98,-0.05
Cc1ccc(/C=C2/CC(C)C/C(=C\c3ccc(C)o3)C2=O)o1 (stereo not given),92*,-48,120,1.9
Cn1cc(S(=O)(=O)c2ccccc2)c(=O)c2cc(F)ccc21,3,13,100,0.6
CN1C(=O)Cc2ccccc2C1=O,15,-70,38*,-1.1
O=C(CSc1ccc2ccccc2c1)NCCc1ccc(O)c(O)c1,93*,x,100,-0.3
O=C1CCCC(O)=C1C1(O)C(=O)c2ccccc2C1=O,-5,-2,79*,-1.4
Cc1ccccc1Cn1cc(SCC(=O)N2CCCc3ccccc32)c2ccccc21,8,-24,100,0.6
COCc1c(CN)cnc(C)c1N,77,-62,104,-0.8
CCN(CC)C(=O)CN1CCN(c2cccc(Cl)c2)CC1,0,33*,102,-0.1
COc1ccc(/C=N/n2cnnc2)cc1,11,-2,103,0.5
O=C(NCc1ccco1)C(Sc1ccccc1)c1ccccc1 (stereo not given),-5,33*,102,0.65
CC1CCN(S(=O)(=O)c2cc(S(=O)(=O)N3CCC(C)CC3)c3cccc4c3c2SC4=O)CC1,4,7,98,-0.45
Nc1ccccc1C(=O)NCc1c(F)cccc1Cl,-158,-9,110,0.75
SMILES,Mtb MbtI inh,Mtb MenB inh,PV pol inh,AID504770
CCOC(=O)c1sc(NC(=O)c2ccccc2)c(SC#N)c1C,x,x,x,-0.2
Cn1nc(C(=O)N2CCCCC2)c2c1-c1ccccc1SC2,87*,0,101,-1.1
COc1cc2c(C(=O)N3CCN(c4ccccc4C)CC3)c(C)oc2cc1Br,1,9,103,1.4
O=C1NC(=O)N(C2CCCCC2)C(=O)/C1=C/c1ccc(Br)cc1,34,-15,100,1.9
Cc1c(C(=O)N2CCCC2)oc2c1-c1nn(CC(=O)NCCCOC(C)C)cc1CC2,x,x,47*,x
S=c1[nH]c2ccc(Cl)cc2o1,64*,-53,100,-2*
N#CC1=C2SCN(C3CCCCC3)CN2C(=O)CC1c1ccc(Br)cc1 (stereo not given),x,x,95,x
CCCn1c(SCC(=O)N2CCCC2)nnc1C(C)C,-13,-16,101,-3.1*
CCc1cc(-c2[nH]ncc2-c2nc(C)cs2)c(O)cc1OC(C)C(=O)NN (stereo not given),x,-1,105,-0.55
CC1=NN(c2ccccc2)C(=O)/C1=C1/C(=O)N(c2ccccc2)N=C1C,9,-11,57*,0.3
C=C(C)CN(CC)c1nc(N)c2c(N)nc3c(c2c1C#N)CC(=O)N3C12CC3CC(CC(C3)C1)C2,-18,-2,102,1
CCN(CC)C(=O)CN1C(=O)COCC1=O,-9,26*,99,0.05
CCO/C=C1\C(=O)N(c2ccccc2)C(=O)c2ccccc21,-13,x,80*,-0.3
Cc1nn(-c2ccccc2)c2sc(C(=O)Nc3cccnc3)cc12,i,-1,97,0
COC(=O)Nc1cn(Cc2cccnc2)c(=O)c2ccccc12,x,x,x,-0.4
CCOC(=O)CSc1n[nH]c(=S)s1,90*,-21,101,0.1
O=C(NCCC1=CCCCC1)c1ccccc1,0,-4,103,1.1
COc1cccc(COCC(O)CN2CCC(C(N)=O)CC2)c1 (stereo not given),99*,-9,101,-0.6
O=C(NN1C(=O)c2ccccc2C1=O)c1ccccc1,x,8,100,-0.6
CCn1nccc1NC(=O)COc1ccccc1OC,-8,-2,102,-0.3
O=C1/C(=C\c2ccccn2)SC(=S)N1CCc1ccc(Cl)cc1,x,x,x,-0.25
O=C(Cn1cnc2ccccc21)NC1CCCC1,5,33*,101,1.1
COc1ccc(C(=O)CSc2nnc(-c3ccco3)c(-c3ccco3)n2)cc1,54,30*,98,0.75
Cc1ccc(C(=O)N/C(=C/c2ccccc2)C(=O)NCc2ccco2)cc1,-22,46*,102,-0.2
O=C(O)CCN1CCN(c2cccc(Cl)c2)CC1,-8,-19,101,-0.9
SMILES,Mtb MbtI inh,Mtb MenB inh,PV pol inh,AID504770
Cc1ccc(/C=C2/C=CC(=O)O2)o1,x,-313,81*,-1.5
O=C(Nc1ccccc1)N(Cc1nnc2n1CCCCC2)c1ccc(I)cc1,x,-7,90*,2
COC(=O)/C=C/C(=O)Nc1ccccc1,101*,-11,101,-2.2
C1CCC(N2CCN(C3CCCC3)CC2)C1,-7,32*,99,-0.3
CCC(C)CCCCC(=O)NC(CCN)C(=O)NC(C(=O)NC(CCN)C(=O)NC1CCNC(=O)C(C(C)O)NC(=O)C(CCN)NC(=O)C(CCN)NC(=O)C(CC(C)C)NC(=O)C(Cc2ccccc2)NC(=O)C(CCN)NC1=O)C(C)O (stereo not given),-13,-12,99,-5.2*
NC(=O)COC(=O)c1n[nH]c2ccccc12,103,-4,103,-3.5*
CCOC(=O)c1sc(CN2CCN(c3cccc(Cl)c3)CC2)nc1C,x,x,x,1
NC(=O)Cn1c(CSc2nnnn2C2CCCC2)nc2ccccc2c1=O,-2,-8,104,0.25
CCCNC(=O)c1nc(-c2ccc(Cl)cc2)n2c1CCCCC2,-7,-28,105,1.8
N#C/C(=C\Nc1ccccn1)C(=O)c1ccccc1,-4,-29,104,-0.9
Cc1nc(C(F)(F)F)ccc1C(=O)NCC(O)c1ccccc1 (stereo not given),-15,-2,88*,-0.45
COc1ccc(-c2noc(=O)n2Cc2cccc(C)c2)cc1,-4,11,103,0.35
O=C(N[C@@H](Cc1ccccc1)C(=O)OCc1ccccc1)c1ccco1,-8,-11,80*,0.2
CCCn1c2ccc(F)cc2c2nc3n(c(=O)c21)CCS3,90,16,101,-0.25
CSc1ccc(C2CC(=O)N3CN(C)CSC3=C2C#N)cc1 (stereo not given),92*,-22,99,0.75
O=C1C2=C(Nc3ncnn3C2c2ccccc2)c2ccccc21 (stereo not given),-23,-24,101,-0.5
CN1C(=O)C(=Cc2cn(CC(=O)O)c3ccccc23)C(=O)N(C)C1=S,75*,-43,103,1.6
